Reference: PubChem BioAssay (NCATS)
Records with an inconclusive call do not appear. Where a call stands in place of a potency, no number is given. Activity calls are given as the source filed them. The call rests on the fitted dose curve; in most records, active means well fitted curve in the direction sought with a large enough effect; inconclusive means small, poorly fitted or top-dose-only effect, or another doubt; inactive means no such curve, though single readings can be large; an effect the other way counts as inactive or inconclusive.

Tests used:
[1] = test system: Zika virus NS2B-NS3 protease (linked construct); experiment: Primary screen NINDS Rhodamine qHTS for Zika virus inhibitors (AID 1347160); further: nearly all actives have a fitted effect of over 55% in size; further: potency means the concentration at half of the fitted maximal effect
Method in brief: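 Purified NS2B-NS3 protease with the NS2B hydrophilic domain joined by a flexible linker (25 nM) in 10 mM Tris-HCl pH 8.0, 0.01% Tween 20, preincubated 15 min at RT with compound; Rhodamine110 peptide substrate 1.5 µM; fluorescence change over 15 min; 4-parameter Hill fit.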

[2] = OV-KATE Cancer Cell Toxicity qHTS against the NCATS CANVASS Library (AID 1347345); further: potency means the concentration at half of the fitted maximal effect
Method in brief: (§1)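 1000 cells/well; 4 h settle; 11-pnt titration; 72 h, 37 degrees C, 5% CO2; CellTiter-Glo, 15min RT; luminescence read.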

[3] = OV-SAHO Cancer Cell Toxicity qHTS against the NCATS CANVASS Library (AID 1347348); further: nearly all actives have a fitted effect of over 55% in size; further: potency means the concentration at half of the fitted maximal effect
Method in brief: as §1

[4] = SW1088 Cancer Cell Toxicity qHTS against the NCATS CANVASS Library (AID 1347350); further: nearly all actives have a fitted effect of over 75% in size; further: potency means the concentration at half of the fitted maximal effect
Method in brief: as §1

[5] = U-118MG Cancer Cell Toxicity qHTS against the NCATS CANVASS Library (AID 1347351); further: potency means the concentration at half of the fitted maximal effect
Method in brief: as §1

[6] = UWB1.289-WTBRCA1 Cancer Cell Toxicity qHTS against the NCATS CANVASS Library (AID 1347354); further: potency means the concentration at half of the fitted maximal effect
Method in brief: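 Cells at 1000/well were given compound 4 h after plating in an 11-point series. Viability was read by CellTiter-Glo luminescence after 72 h at 37 degrees C.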

[7] = HEK293 18hr Apoptosis Induction qHTS against the NCATS CANVASS Library (AID 1347357)
Method in brief: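 Caspase-3/7 luminescence (DEVD substrate, Caspase-Glo) after 18 h compound exposure of HEK293 cells, 500 cells/well; 11-point series; doxorubicin titration as control.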

[8] = HPAF-II 12hr Apoptosis Induction qHTS against the NCATS CANVASS Library (AID 1347358)
Method in brief: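 HPAF-II cells, 500/well in DMEM + 10% FBS, exposed 12 hours at 37 degrees C to compound (11-point). Caspase-Glo 3/7 added for 15 min at room temperature; luminescence reflects caspase-3/7 activity.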

[9] = HEK293 12hr Apoptosis Induction qHTS against the NCATS CANVASS Library (AID 1347361)
Method in brief: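 500 HEK293 cells/well; cpds pin-transferred, 11-pt conc series; 12 h, 37 degrees C/5% CO2; Caspase-Glo 3/7 added, 15 min RT dark; luminescence.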

[10] = KB-8-5-11 Cancer Cell Toxicity qHTS against the NCATS CANVASS Library (AID 1347364); further: nearly all actives have a fitted effect of over 75% in size; further: potency means the concentration at half of the fitted maximal effect
Method in brief: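 KB-8-5-11 cells, 500/well in DMEM + 10% FBS, given compounds in an 11-point series. Incubated 72 h at 37 °C. Viability by CellTiter-Glo luminescence. Confirmation also run with 1 uM tariquidar.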

[11] = SDT Cancer Cell Toxicity qHTS against the NCATS CANVASS Library (AID 1347365); further: nearly all actives have a fitted effect of over 60% in size; further: potency means the concentration at half of the fitted maximal effect
Method in brief: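 SDT dog glioma cells (500/well) exposed to an 11-point compound series for 72 hr at 37C, 5% CO2. Cytotoxicity read as ATP content by CellTiterGlo luminescence; bortezomib titration as control.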

[12] = qHTS for Antimalaria activity screened against the NCATS CANVASS Library (AID 1347380); further: nearly all actives have a fitted effect of over 40% in size; further: potency means the concentration at half of the fitted maximal effect
Method in brief: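 Red blood cells infected with P. falciparum Dd2 (2.5% hematocrit final, 0.3% parasitemia) were exposed to compounds in an 11-point qHTS series for 72 hr at 37C under 5% O2 and 5% CO2. Lysis buffer with SYBR Green was then added for 18 hr, and fluorescence was read at 485/535 nm.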

[13] = qHTS for activators of Nrf2/ARE signaling pathway screened against the NCATS CANVASS Library (AID 1347391); further: nearly all actives have a fitted effect of over 60% in size; further: potency means the concentration at half of the fitted maximal effect
Method in brief: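 ARE-bla HepG2 beta-lactamase reporter cells exposed to compounds for 16 h at 37C; CCF4 substrate 2 h, fluorescence at ex 405 nm, em 460/530 nm. Viability by CellTiter-Glo luminescence.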

[14] = qHTS for inhibitors of Wild type Zika virus screened against the NCATS CANVASS Library (AID 1347396);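 further: ATP luminescence of surviving cells so rescue from viral cell killing; series mostly up to about 46 µM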
Method in brief: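 Vero 766 (African green monkey) cells, 1000 per well, attached overnight, then compounds were added in an 11-point series before wild-type Zika virus infection. After 72 h at 37C, cell viability was read as CellTiter Glo luminescence.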

[15] = Viability qHTS for inhibitors of the SERCaMP assay screened against the NCATS CANVASS Library (AID 1347400); further: nearly all actives have a fitted effect of over 70% in size; further: potency means the concentration at half of the fitted maximal effect
Method in brief: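 SH-SY5Y-GLuc SERCaMP MJH297-derived cells, 1000/well, plated 4 h, then exposed to compounds in an 11-point qHTS series for 48 h at 37C. Viability read as CellTiter-Glo luminescence.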

[16] = Redox Reaction Profiling qHTS: Assay Interference Panel against the NCATS CANVASS Library (AID 1347401); further: potency means the concentration at half of the fitted maximal effect
Method in brief: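 Compounds in 11-point series incubated with 5 uM resazurin and 200 uM DTT in 50 mM HEPES pH 7.3, 50 mM NaCl. Resorufin fluorescence (Ex 525/Em 598) read before and after 15 min in the dark.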

[17] = target: Luciferin 4-monooxygenase (Photinus pyralis) (UniProt P08659); experiment: Firefly luciferase counterscreen qHTS: Assay Interference Panel against the NCATS CANVASS Library (AID 1347363); further: series mostly up to about 57 µM
Chain of Luciferin 4-monooxygenase (Photinus pyralis) (P08659 whole entry, looked up): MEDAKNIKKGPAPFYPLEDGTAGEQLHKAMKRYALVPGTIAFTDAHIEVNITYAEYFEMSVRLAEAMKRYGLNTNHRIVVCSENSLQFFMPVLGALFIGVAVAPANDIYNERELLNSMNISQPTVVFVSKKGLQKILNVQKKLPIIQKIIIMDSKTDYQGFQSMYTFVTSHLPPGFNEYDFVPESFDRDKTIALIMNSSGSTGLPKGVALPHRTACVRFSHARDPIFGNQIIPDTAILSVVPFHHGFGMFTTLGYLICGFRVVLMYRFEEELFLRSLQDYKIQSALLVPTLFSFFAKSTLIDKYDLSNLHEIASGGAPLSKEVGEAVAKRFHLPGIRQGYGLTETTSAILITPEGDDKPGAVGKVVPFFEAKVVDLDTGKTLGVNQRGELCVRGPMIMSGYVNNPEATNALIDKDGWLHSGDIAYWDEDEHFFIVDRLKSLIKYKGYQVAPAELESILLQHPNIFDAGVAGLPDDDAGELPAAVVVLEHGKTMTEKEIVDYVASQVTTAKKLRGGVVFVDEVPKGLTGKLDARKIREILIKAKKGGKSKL
Method in brief: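 Purified P. pyralis luciferase (0.04 ug/mL, 4x reagent) added to Tris-acetate buffer with 0.013 mM D-luciferin, 0.013 mM ATP and 13.3 mM Mg-acetate; compounds preincubated 15 min, then luminescence read after 5 min, RT.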

[18] = MCF7 Cancer Cell Toxicity qHTS against the NCATS CANVASS Library (AID 1347369)
Method in brief: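 Luminescent ATP signal (CellTiterGlo) served as the cytotoxicity read-out after MCF7 breast cancer cells had been incubated 72 hr at 37C with natural products in an 11-point titration.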

[19] = qHTS for Hypoxia signaling pathway (HIF-1) antagonists against the NCATS CANVASS Library (AID 1347374); further: potency means the concentration at half of the fitted maximal effect; nearly all actives have a fitted effect of over 60% in size
Method in brief: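 HRE-bla ME-180 cells in medium with 0.5% dialyzed FBS received compounds (11-point series) plus CoCl2 (60 uM addition stock) for 17 hrs at 37C. Beta-lactamase activity read with CCF4 (405 nm ex, 460/530 nm em); CellTiter-Glo viability measured in same wells.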

[20] = A2780 Cisplatin Sensitive Ovarian Cancer Cell Toxicity qHTS against the NCATS CANVASS Library (AID 1347353); further: potency means the concentration at half of the fitted maximal effect; nearly all actives have a fitted effect of over 60% in size
Method in brief: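 A2780 cells, 750/well, settled 4 h at 37 °C, then treated with an 11-point compound series for 72 h. Viability was read as ATPLite luminescence after 10 min at room temperature, with bortezomib as control.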

SMILES	Potency [1]	Potency [2]	Potency [3]	Potency [4]	Potency [5]	Potency [6]	Potency [7]	Potency [8]	outcome [9]	Potency [10]	Potency [11]	Potency [12]	Potency [13]	outcome [14]	Potency [15]	Potency [16]	Potency [17]	Potency [18]	Potency [19]	Potency [20]
C[n+]1cc2cc(C(N)=O)[nH]c3c(=N)c(Cl)c(N)c1c23	44 µM (active)	inactive	inactive	inactive	inactive	inactive	inactive	inactive	inactive	inactive	16.6 µM (active)	inactive	inactive	inactive	42.8 µM (active)	1.92 µM (active)				
C=CC(CCCCC)C1C(=O)NC(=O)C1C(=O)C1C2C(C)CC(C(=O)O)CC2CC1(O)C(=O)/C=C/C (centres undefined)	6.21 µM (active)	inactive	inactive		inactive	inactive	inactive	inactive	inactive	inactive	inactive		2.09 µM (active)	inactive	inactive	inactive	inactive	inactive	8.38 µM (active)	
COc1cc2c(cc1OC)[C@@H](c1ccc3c(c1)OCO3)C(C)C(C)C2=O (some centres undefined)	inactive	inactive	inactive		inactive	inactive	inactive	inactive		18.7 µM (active)	inactive	inactive		inactive	inactive	inactive	inactive	inactive		
COc1cc2c(c(O)c1O)C(=O)c1c(coc1C)C2=O	3.11 µM (active)	6.66 µM (active)	4.2 µM (active)	9.43 µM (active)	21.1 µM (active)	18.8 µM (active)	inactive	inactive	inactive	inactive	14.8 µM (active)	10.6 µM (active)		inactive	15.2 µM (active)				5.29 µM (active)	4.69 µM (active)
C=C1CC[C@@H](O[C@H]2C[C@@](O)([C@H](C)NC(=O)c3[nH]c(C)c(Cl)c3Cl)[C@H](O)[C@@H](C)O2)[C@@H]2C=C[C@H](C)C(/C(O)=C3/C(=O)[C@H](C(C)C)N([C@@H]4O[C@H](C)[C@H](OC(N)=O)[C@H](OC(C)=O)[C@@H]4OC)C3=O)[C@@H]12 (some centres undefined)	15.6 µM (active)	inactive		5.95 µM (active)	inactive	inactive		inactive	inactive	inactive	inactive		inactive	inactive	inactive		inactive	inactive	16.7 µM (active)	
